Measured values taken from PubChem BioAssay (EPA / NIEHS).
Several values for one entry are separate records, joined by “and”; a condition that tells them apart may be missing. Equal values may be shown once. A structure can be active in one record and inactive in another. Activity calls are given as the source filed them. Rule for the calls: active = hit-call score of the fitted dose curve at least 0.9, where 1 is the maximum; inactive = score below 0.9.

Experiment: CCTE_Shafer_MEA_dev_mutual_information_norm: CCTE's Neural Network Formation Assay for Mutual Information Normalization, Shafer Lab (AID 2284091);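 for AC50: potency is for a decrease in mutual information relative to DMSO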
Procedure: CCTE_Shafer_MEA_dev assay is conducted using Axion Biosystems 48 well microelectrode array (MEA) plates and Maestro recording system. Each well of the MEA plate contains a grid of 16 microelectrodes embedded in the culture surface. Electrically active cells, such as neurons, can be cultured over the electrodes, and electrical activity in these cells can be recorded extracellularly. The spontaneous firing of neurons is captured from each electrode on a microsecond timescale providing both temporally and spatially precise data. […] The CCTE_Shafer_MEA_dev assay uses primary cultures of rat cortical neurons. Recordings are made on days post-plating 5, 7, 9 and 12. As these cultures mature over time, neural networks develop functional activity and form cohesive networks in which electrical activity can be highly coordinated. CCTE_Shafer_MEA_dev_mutual_information_norm is 1 of 19 assay components of the CCTE_Shafer_MEA_dev assay. It is a measure of shared information between electrodes during a recording in a microelectrode array (MEA) using Axion Biosystems Maestro 768 channel amplifier with the AxIS adaptive spike detector. To collapse across multiple recordings made on days post-plating 5, 7, 9 and 12, the trapezoidal area-under-the-curve of the component is calculated.Data from the assay component CCTE_Shafer_MEA_dev_mutual_information_norm was analyzed into 1 assay endpoint. This assay endpoint, CCTE_Shafer_MEA_dev_mutual_information_norm, was analyzed in the negative analysis fitting direction relative to DMSO as the negative control and baseline of activity. Using a type of functional reporter, gain or loss-of-signal activity can be used to understand electrical activity.
On the day prior to culture, each well was coated thoroughly with 150 uL of 0.05% polyethyleneimine (PEI, Sigma Cat P3143) in 50 mM HEPES (Sigma Cat H7523) at a pH of 8. The plate was incubated at 37C for one hour. PEI was rinsed out with 500 uL of sterile water three times. Plates were stored at 4C until the day of culture. This culture was plated at a seeding density of 1.5 x 10^5 cells/well on a 48-well MEA plate, prepared as described above. Cells were administered via a 25 uL media/laminin ([…]; Sigma Cat L2020-1MG) drop directly onto the microelectrode array, as adding the cells with the laminin results in better attachment than pre-coating with laminin. After 2 hours, an additional 475 uL of cortical media was added and the cells returned to the incubator. Exposure starts at day 0 of plating and is continued over twelve days of network development until the experiment is terminated. Cells are fed with fresh medium on DIV 5 and 9, following the recordings on those days. The entire volume of media in the well is exchanged and any vehicle or compound treatment is renewed. Complete details are found in OP-NHEERL/ISTD/SBB/TJS/2015-03-r0 (available on request, email shafer.tim@epa.gov). Measurement of the electrical activity is non-invasive, and recordings can be made from the same plate over multiple different days of the culture. In cortical neurons, this allows for the measurement of extracellular action potentials over the period during which networks form in the MEA plate.
With CCOP(=S)(OCC)Oc1nc(Cl)c(Cl)cc1Cl the outcome was “inactive” and the AC50 was 23.2 µM (active) and 15 µM (active). For C=C(C)C(=O)[O][Sn]([CH2]CCC)([CH2]CCC)[CH2]CCC, the AC50 was 0.0123 µM (active). For CCC(=O)C(CC(C)N(C)C)(c1ccccc1)c1ccccc1 (configuration not stated), the AC50 was 6.23 µM (active). In the case of CC(=O)[O][Hg][c]1ccccc1, the AC50 is reported as 0.0082 µM (active). For CC(C)(C)c1cc(O)ccc1O, the AC50 was 2.1 µM (active). For Cn1sc(Cl)cc1=O, the AC50 was 3.45 µM (active). In the case of O=C(O)C(F)(F)C(F)(F)C(F)(F)C(F)(F)C(F)(F)C(F)(F)C(F)(F)C(F)(F)C(F)(F)C(F)(F)F, the outcome is reported as “inactive”. With O=C(O)C(F)(F)C(F)(F)C(F)(F)C(F)(F)C(F)(F)C(F)(F)F the outcome was “inactive”. For ClC1(Cl)C2(Cl)C3(Cl)C4(Cl)C(Cl)(Cl)C5(Cl)C3(Cl)C1(Cl)C5(Cl)C24Cl (configuration not stated), the AC50 was 2.05 µM (active). For COP(=O)(OC)O/C(=C\Cl)c1cc(Cl)c(Cl)cc1Cl, the outcome was “inactive”. For O=C1C2(Cl)C3(Cl)C4(Cl)C(Cl)(Cl)C5(Cl)C3(Cl)C1(Cl)C5(Cl)C24Cl (configuration not stated), the AC50 was 0.125 µM (active).
